The results in this text go back to PubChem BioAssay (NCATS).

By viability is commonly meant a read-out of living cells in per cent, often relative to untreated cells.

Assay [1] is described as follows: BET inhibitor-based combinations targeting novel dependencies in MECOM-rearranged (r) AML: OCI-AML3 cell line (AID 2202232). Note: nearly all actives have a fitted effect of over 35% in size. Note: potency is the fitted concentration of half-maximal effect. To be noted: Potency: OCI-AML3 viability. A digest of the protocol: (§1)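 Each compound was tested at eleven concentrations on cells seeded at 500/well. After two days' incubation, ATP-based luminescence reported viability; responses relative to DMSO and blank wells yielded AUC and cell-line-centred Z-AUC.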

Assay [2] can be described thus: BET inhibitor-based combinations targeting novel dependencies in MECOM-rearranged (r) AML: HNT-34 cell line (AID 2202234). Note: nearly all actives have a fitted effect of over 35% in size. Note: potency is the fitted concentration of half-maximal effect. In a few lines:
(§2)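 First, 500 cells per well were seeded; next, drugs were pinned as 11-point doses; then plates sat 48 hr in the incubator; finally CellTiter-Glo was added and luminescence read, with AUC and Z-AUC computed.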

The nature of assay [3]: BET inhibitor-based combinations targeting novel dependencies in MECOM-rearranged (r) AML: UCSD-AML1 cell line (AID 2202235). Note: nearly all actives have a fitted effect of over 40% in size. Note: potency is the fitted concentration of half-maximal effect. In a few lines: as §2
Assay [4] concerns the target Retinaldehyde dehydrogenase 3 (Homo sapiens) (UniProt P47895). The assay is described as follows: qHTS for Inhibitors of the Aldehyde Dehydrogenase Family (ALDH1A3) Primary screen (AID 2061315).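 Note: plate controls were DMSO vehicle for no effect and reference inhibitor for full effect.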
Assay [5] has the same target. The assay is described as follows: qHTS for Inhibitors of the Aldehyde Dehydrogenase Family (ALDH1A3) Confirmatory screens (AID 2061311; note: potency is the fitted concentration of half-maximal effect; nearly all actives have a fitted effect of over 60% in size). (In qHTS, concentration-response curves come from the screen itself.)
Assay [6] shares this target. The assay is described as follows: qHTS for Inhibitors of the Aldehyde Dehydrogenase Family (ALDH1A3) Validation screen (AID 2061312). Note: % is set by controls: 0 for no effect and ±100 for the full control effect; nearly all actives have a fitted effect of over 45% in size.
For assay [7], the target named is Retinal dehydrogenase 2 (Homo sapiens) (UniProt O94788). As to the kind of experiment: qHTS for Inhibitors of the Aldehyde Dehydrogenase Family (ALDH1A2) Confirmation screens (AID 2061314). Note: potency is the fitted concentration of half-maximal effect; nearly all actives have a fitted effect of over 65% in size.
Assay [8] is described as follows: BET inhibitor-based combinations targeting novel dependencies in MECOM-rearranged (r) AML: AML-194 cell line (AID 2202237; note: nearly all actives have a fitted effect of over 40% in size; note: potency is the fitted concentration of half-maximal effect). In a few lines: as §1
Assay [9] can be described thus: BET inhibitor-based combinations targeting novel dependencies in MECOM-rearranged (r) AML: SET-2 cell line (AID 2202231).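 For viability: plate controls were DMSO treated cells for no effect and wells without cells for full effect.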 Note: nearly all actives have a fitted effect of over 35% in size. Note: potency is the fitted concentration of half-maximal effect. To be noted: SET-2 AML cells viability, CellTiter-Glo luminescence, 48 h; viability: active compounds read low, concentration not given here. In a few lines:
as §1
(In general: In ATP-based viability assays light output follows the ATP content of the culture.)

Assay [10] in a line: BET inhibitor-based combinations targeting novel dependencies in MECOM-rearranged (r) AML: MV-4-11 cell line (AID 2202233). Note: nearly all actives have a fitted effect of over 45% in size. Note: potency is the fitted concentration of half-maximal effect. A digest of the protocol: as §2
The nature of assay [11]: BET inhibitor-based combinations targeting novel dependencies in MECOM-rearranged (r) AML: AML-191 cell line (AID 2202236; note: nearly all actives have a fitted effect of over 35% in size; note: potency is the fitted concentration of half-maximal effect). In a few lines: as §1
Assay [12] addresses Aldehyde dehydrogenase, mitochondrial (Homo sapiens) (UniProt P05091). The assay is described as follows: qHTS for Inhibitors of the Aldehyde Dehydrogenase Family (ALDH2) Primary screen (AID 2061308).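 Note: plate controls were vehicle for no effect and reference inhibitor for full effect; nearly all actives have a fitted effect of over 55% in size.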

The structures appear in SMILES notation. Results filed as inconclusive are left out. A number with no mark means an inactive call. The source made the active and inactive calls. Calls come from the whole dose curve; as a rule, active = well fitted curve in the direction sought with a large enough effect; inconclusive = small, poorly fitted or top-dose-only effect, or another doubt; inactive = no such curve, though single readings can be large; an effect the other way counts as inactive or inconclusive.

On to `CC(C)c1ccc2oc3nc(N)c(C(=O)O)cc3c(=O)c2c1`, for which the Potency in [1] and in assay [2] was 14.8 µM (active) throughout. Besides, the Potency result in assay [3] is “inactive”.

Regarding `CC1CCC2(C(=O)O)CCC3(C)C(=CCC4C5(C)CCC(O)C(C)(CO)C5CCC43C)C2C1(C)O` (centres undefined), the Potency result in [4] was “inactive”.

As to `CC(C(=O)O)c1ccc2c(c1)[nH]c1ccc(Cl)cc12` (centres undefined), the Potency is 15.9 µM (active) in assay [5] and 6.34 µM (active) in assay [7]. Also, the Potency entry in [6] and in assay [4] was “inactive” throughout.

For the compound `CC[C@@H]([C@H](C)O)n1ncn(-c2ccc(N3CCN(c4ccc(OCC5CO[C@@](Cn6cncn6)(c6ccc(F)cc6F)C5)cc4)CC3)cc2)c1=O` (some centres undefined), the Potency result in assay [3] was “inactive”. Also, in [8], the Potency is 4.17 µM (active).

For `CCC(=O)O[C@]1(C(=O)SCF)[C@H](C)C[C@H]2[C@@H]3C[C@H](F)C4=CC(=O)C=C[C@]4(C)[C@@]3(F)[C@@H](O)C[C@@]21C`, the viability in [9] was 114%. The Potency entry in assay [1], in assay [10], in assay [2] and in [11] was “inactive” in each case.

`COc1ccc(-n2[nH]c(=O)c3[nH]c4cc(Cl)ccc4c(=O)c3c2=O)c(C)c1`: in assay [4], the Potency entry was “inactive”.

In the case of `CCn1c(C(=O)N(C2CC2)C2CC2)cc2c3c(ncn3C)c(Nc3cc(C)n(C)n3)nc21`, the Potency result in [12] and in [4] was “inactive” in each case. Also, the Potency is 2.63 µM (active) in assay [10], 16.6 µM (active) in [2] and 3.32 µM (active) in assay [3].

Consider `CC(C)[C@H](CO)Nc1nc(Nc2cccc(Cl)c2)c2ncn(C(C)C)c2n1`, for which the Potency in assay [9] is 16.6 µM (active); in assay [1] it was 18.6 µM (active); in assay [10] it was 3.72 µM (active); in assay [2], 16.6 µM (active); in assay [3], 26.3 µM (active); in assay [11] it was 14.8 µM (active). The Potency in assay [8] is 16.6 µM (active).

`c1ccc(CNc2nc(NCc3ccccc3)c3ccccc3n2)cc1`: the Potency in assay [9] was 16.6 µM (active); in [1], 18.6 µM (active); in assay [10], 9.34 µM (active); in assay [3], 8.33 µM (active); in assay [11] it was 9.34 µM (active); in assay [8], 9.34 µM (active).

Regarding `C/C=C/CCC1Cc2cc(O)c(CCCC)c(O)c2C(=O)O1` (centres undefined), the Potency entry in assay [4] is “inactive”.

On to `Cc1cnc(Nc2ccc(N3CCN(C)CC3)cc2)nc1Nc1cccc(S(=O)(=O)NC(C)(C)C)c1`, for which the Potency is 2.63 µM (active) in assay [9]; 5.25 µM (active) in assay [1]; 0.662 µM (active) in assay [10]; 0.833 µM (active) in [2]; 1.86 µM (active) in [3]; 2.63 µM (active) in assay [11]. The Potency in assay [8] is 2.95 µM (active).

`CO[C@@H]1[C@H](N(C)C(=O)c2ccccc2)C[C@H]2O[C@]1(C)n1c3ccccc3c3c4c(c5c6ccccc6n2c5c31)C(=O)NC4`: the Potency in assay [1] is 3.32 µM (active); in assay [10] it was 0.0934 µM (active).

For `COc1cc(N2CCC(O)CC2)ccc1Nc1cc(Nc2ccccc2S(=O)(=O)C(C)C)c2cc[nH]c2n1`, in assay [12], the Potency entry was “inactive”. Moreover, the Potency in [1] was 18.6 µM (active); in assay [2], 18.6 µM (active); in [3], 26.3 µM (active); in assay [11], 16.6 µM (active).

Turning to `O=C(O)CCC1CCC(c2cc(F)ccc2F)(S(=O)(=O)c2ccc(Cl)cc2)CC1` (centres undefined), the Potency entry in assay [1], in [10], in assay [2], in assay [3] and in assay [8] was “inactive” in each case.

As for `Cc1cc(C)c(CNC(=O)c2cc(-c3ccc(CN4CCOCC4)cc3)cc3c2cnn3C2CCCC2)c(=O)[nH]1`, the Potency result in [12] and in [4] was “inactive” each time. The Potency in assay [10] is 29.5 µM (active).

As to `Cc1c(CN(C)C(=O)/C=C/c2cnc3c(c2)CCC(=O)N3)oc2ccccc12`, the Potency entry in assay [4] is “inactive”.

Take `CC(C)(O)CNc1nc(Nc2ccnc(C(F)(F)F)c2)nc(-c2cccc(C(F)(F)F)n2)n1`: the Potency entry in assay [12], in [4] and in assay [3] was “inactive” in each case.

For the compound `CCn1nc(C2CCN(C(=O)CCO)CC2)nc1-c1cnc(N)c(-c2nnc(C(C)(C)C)o2)n1`, the Potency result in [12] and in [4] was “inactive” in each case. The Potency was 5.9 µM (active) in assay [10] and 16.6 µM (active) in [2].

With `O=[N+]([O-])c1cncn1CCN1CCOCC1`, the Potency result in [1], in [2], in assay [3], in assay [11] and in [8] was “inactive” in each case.

Regarding `Oc1ccc(C2CCN(c3ccnc4ccccc34)CC2)cc1O`, the values for the Potency in assay [1] and in [10] were 13.2 µM (active) and 9.34 µM (active), respectively. In addition, the Potency entry in [3] was “inactive”.

`C[Se]CCC(N)C(=O)O` (centres undefined): the viability in assay [9] is 105%. Besides, the Potency entry in [1], in assay [10], in [2], in assay [3], in assay [11] and in assay [8] was “inactive” in each case.

For `C[C@]12CC[C@@H]3c4ccc(O)cc4C[C@@H](CCCCCCCCCS(=O)CCCC(F)(F)C(F)(F)F)[C@H]3[C@H]1CC[C@H]2O` (some centres undefined), the Potency in assay [9] is 4.68 µM (active); in assay [10], 9.34 µM (active). The Potency result in [3] and in assay [8] was “inactive” each time.

For `C=C1c2cccc(O)c2C(O)=C2C(=O)[C@@]3(O)C(O)=C(C(N)=O)C(=O)[C@@H](N(C)C)[C@@H]3[C@@H](O)[C@H]12`, the viability in assay [9] is 86.7%. For the same compound, the Potency entry in [10], in assay [3], in assay [11] and in [8] was “inactive” in each case.

Turning to `COc1ccc(-c2cc3nccn3c(Nc3ncccc3C(N)=O)n2)cc1OC`, the Potency result in assay [12] and in assay [4] was “inactive” in each case. Moreover, the Potency in assay [10] was 0.372 µM (active).

For the compound `CC1(C)CCC2=C(O1)c1ccccc1C(=O)C2=O`, the Potency was 18.6 µM (active) in assay [9]; 18.6 µM (active) in assay [1]; 18.6 µM (active) in assay [10]; 16.6 µM (active) in assay [2]; 9.34 µM (active) in assay [3]; 7.42 µM (active) in assay [11]. Besides, the Potency in [8] is 26.3 µM (active).
